Results from PubChem BioAssay (EPA / NIEHS).
Records with an inconclusive call do not appear. Active and inactive are the calls of the source. How the source made its calls, unless noted: active means hit-call score of the fitted dose curve at least 0.9, where 1 is the maximum; inactive means score below 0.9.

Tests used:
[1] = ATG_PXRE_CIS: Attagene CIS-FACTORIAL HepG2 Assay for human Pregnane X Receptor Element (PXRE) (AID 2282957); settings: HepG2 Attagene CIS-FACTORIAL PXRE reporter, mRNA; actives raise or lower the signal
Summary of the method: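 Read-out: fluorescence of reporter-specific RT-PCR products resolved by capillary electrophoresis, fitted bidirectionally relative to DMSO. Human HepG2 liver cells carried transfected cis-promoter reporter units and were exposed to chemicals for 24 h.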

[2] = ATG_RORE_CIS: Attagene CIS-FACTORIAL HepG2 Assay for human RAR-related Orphan Receptor Element (RORE) (AID 2282959); settings: HepG2 Attagene cis-factorial RORE reporter, mRNA; actives raise or lower the signal
Summary of the method: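 Endogenous factor activity at a cis response element is read as reporter transcript levels in HepG2 cells, 24 h post-dose. Transcripts are quantified by RT-PCR with capillary electrophoresis, and data fitted in both directions against DMSO.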

[3] = ATG_Sox_CIS: Attagene CIS-FACTORIAL HepG2 Assay for human SRY-box transcription factor (SOX) (AID 2282960); settings: HepG2 Attagene cis-factorial SOX reporter, mRNA; actives raise or lower the signal
Summary of the method: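 Measures mRNA induction of a SOX1-associated reporter in HepG2 after 24 h dosing. Fluorescently labelled RT-PCR fragments are separated by capillary electrophoresis, and gain or loss relative to DMSO control is fitted.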

[4] = target: Transcription factor Sp1 (Homo sapiens) (UniProt P08047); test: ATG_Sp1_CIS: Attagene CIS-FACTORIAL HepG2 Assay for human Specificity Protein 1 (Sp1) (AID 2282961); settings: HepG2 Sp1 cis-reporter transcription, actives raise or lower the signal
Sequence of Transcription factor Sp1 (Homo sapiens) (P08047 whole entry, looked up): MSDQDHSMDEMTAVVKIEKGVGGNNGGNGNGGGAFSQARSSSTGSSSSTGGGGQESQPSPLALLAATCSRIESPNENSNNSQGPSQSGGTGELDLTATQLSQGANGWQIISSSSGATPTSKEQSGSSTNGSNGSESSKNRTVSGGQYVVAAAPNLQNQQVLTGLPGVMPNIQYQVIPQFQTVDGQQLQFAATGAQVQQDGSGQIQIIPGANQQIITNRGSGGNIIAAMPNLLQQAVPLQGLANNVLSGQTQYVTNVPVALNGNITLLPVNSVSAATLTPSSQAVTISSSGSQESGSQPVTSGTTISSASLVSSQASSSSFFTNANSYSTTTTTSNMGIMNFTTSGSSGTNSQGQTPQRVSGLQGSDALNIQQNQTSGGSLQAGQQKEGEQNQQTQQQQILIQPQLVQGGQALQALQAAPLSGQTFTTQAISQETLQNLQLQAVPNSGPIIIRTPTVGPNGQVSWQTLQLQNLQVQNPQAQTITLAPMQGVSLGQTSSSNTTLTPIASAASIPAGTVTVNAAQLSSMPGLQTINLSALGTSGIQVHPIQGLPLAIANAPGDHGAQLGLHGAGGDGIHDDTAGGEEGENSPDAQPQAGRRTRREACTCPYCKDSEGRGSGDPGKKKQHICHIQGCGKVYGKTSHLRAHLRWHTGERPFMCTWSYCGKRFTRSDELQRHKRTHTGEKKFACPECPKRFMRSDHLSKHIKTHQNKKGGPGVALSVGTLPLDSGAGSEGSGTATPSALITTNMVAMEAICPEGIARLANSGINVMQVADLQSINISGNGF
Summary of the method: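 Cells: HepG2, transiently transfected with cis-regulated multiplexed reporters. Exposure: 24 h. Detection: reporter transcripts amplified, fluorescently labeled, restriction-digested and sized by capillary electrophoresis. Analysis: bidirectional fit relative to DMSO.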

[5] = ATG_SREBP_CIS: Attagene CIS-FACTORIAL HepG2 Assay for human Sterol Regulatory Element Binding (SREBP) (AID 2282962); settings: HepG2 Attagene cis-factorial SREBP reporter, mRNA; actives raise or lower the signal
Summary of the method: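 Readout: fluorescent reporter-transcript peaks resolved by capillary electrophoresis after RT-PCR. Cells were human HepG2 carrying transfected cis-promoter reporter constructs, dosed for 24 h. Gain or loss of signal was fitted against DMSO controls.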

[6] = target: Signal transducer and activator of transcription 3 (Homo sapiens) (UniProt P40763); test: ATG_STAT3_CIS: Attagene CIS-FACTORIAL HepG2 Assay for human Signal Transducer and Activator of Transcription 3 (STAT3) (AID 2282963); settings: HepG2, Attagene cis-factorial STAT3 reporter transcription; actives raise or lower the signal
Sequence of Signal transducer and activator of transcription 3 (Homo sapiens) (P40763 whole entry, looked up): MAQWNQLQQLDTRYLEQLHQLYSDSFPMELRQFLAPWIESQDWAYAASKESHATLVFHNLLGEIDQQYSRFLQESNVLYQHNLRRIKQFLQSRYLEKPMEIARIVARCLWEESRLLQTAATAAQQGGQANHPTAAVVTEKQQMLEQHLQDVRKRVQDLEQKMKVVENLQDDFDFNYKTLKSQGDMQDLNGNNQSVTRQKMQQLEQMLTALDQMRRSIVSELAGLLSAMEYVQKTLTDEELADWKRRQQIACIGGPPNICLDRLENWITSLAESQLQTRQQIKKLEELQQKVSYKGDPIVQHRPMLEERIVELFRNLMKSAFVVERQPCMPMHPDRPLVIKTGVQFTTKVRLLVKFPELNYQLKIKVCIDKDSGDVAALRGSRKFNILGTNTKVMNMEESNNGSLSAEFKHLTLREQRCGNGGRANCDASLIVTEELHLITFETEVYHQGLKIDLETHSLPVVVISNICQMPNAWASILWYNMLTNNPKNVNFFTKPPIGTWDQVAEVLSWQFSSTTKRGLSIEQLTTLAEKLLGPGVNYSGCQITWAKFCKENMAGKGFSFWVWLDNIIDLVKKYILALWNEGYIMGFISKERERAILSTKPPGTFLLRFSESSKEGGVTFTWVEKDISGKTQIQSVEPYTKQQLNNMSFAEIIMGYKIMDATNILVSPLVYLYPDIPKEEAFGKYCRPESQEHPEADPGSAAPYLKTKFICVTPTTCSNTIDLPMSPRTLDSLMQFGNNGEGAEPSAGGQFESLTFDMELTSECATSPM
Summary of the method: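 HepG2, MRTU-transfected, 24 h dosing. RNA → RT → PCR → FAM label → HpaI → CE. Bidirectional fit vs DMSO.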

[7] = ATG_TA_CIS: Attagene CIS-FACTORIAL HepG2 Assay for human TA Basal Promoter (AID 2282964); settings: HepG2 Attagene CIS-factorial TA basal promoter reporter; actives raise or lower the signal
Summary of the method: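 Background internal-marker endpoint from a 52-component HepG2 cis-reporter panel. Cells treated 24 h; reporter transcripts quantified via RT-PCR and CE fluorescence against DMSO baseline.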

[8] = ATG_TCF_b_cat_CIS: Attagene CIS-FACTORIAL HepG2 Assay for human T-Cell-Factor with beta-catenin (TCF/b-cat) (AID 2282965); settings: HepG2 TCF/beta-catenin cis-reporter transcription, actives raise or lower the signal
Summary of the method: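 HepG2 cells transiently transfected with multiple cis-promoter-regulated reporter transcription units, so endogenous transcription factor activity is measured. Reporter mRNA read 24 hours after dosing by RT-PCR, fluorescent labelling and capillary electrophoresis; bidirectional fitting against DMSO.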

[9] = ATG_TAL_CIS: Attagene CIS-FACTORIAL HepG2 Assay for human TAL Basal Promoter (AID 2282966); settings: HepG2 Attagene cis-factorial TAL promoter reporter; actives raise or lower the signal;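 further: background control endpoint measuring basal TAL promoter reporter mRNA not a specific factor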
Summary of the method: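 HepG2, transient MRTU transfection, 24 h compound exposure; RNA → oligo(dT) RT → PCR → 6-FAM primer extension → HpaI digest → CE fluorescence. Bidirectional curve fit vs DMSO. Background-control readout.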

[10] = ATG_TGFb_CIS: Attagene CIS-FACTORIAL HepG2 Assay for human Transforming Growth Factor (TGF) (AID 2282967); settings: HepG2 Attagene CIS TGFb reporter, mRNA transcription; actives raise or lower the signal
Summary of the method: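 Liver HepG2 line, cis-factorial reporter panel, 24 h dosing. Quantitation: RT-PCR products labeled with 6-FAM, cut with HpaI, resolved by capillary electrophoresis; DMSO-referenced bidirectional analysis.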

[11] = ATG_VDRE_CIS: Attagene CIS-FACTORIAL HepG2 Assay for human Vitamin D Receptor Element (VDRE) (AID 2282968); settings: HepG2 VDRE cis-reporter transcription, actives raise or lower the signal
Summary of the method: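 Steps: transfect HepG2 with multiple reporter transcription units; dose chemicals 24 h; isolate RNA; RT-PCR; label with 6-FAM primer extension; HpaI digest; capillary electrophoresis. Curves fitted both directions against DMSO.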

[12] = target: Nuclear receptor subfamily 1 group I member 3 (Homo sapiens) (UniProt Q14994); test: ATG_CAR_TRANS: Attagene TRANS-FACTORIAL HepG2 Assay for human Constitutive Androstane Receptor (CAR) (AID 2282969; active means hit-call score of the fitted dose curve at least 0.9, where 1 is the maximum;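 further: activators raise reporter mRNA above DMSO so AC50 marks induction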); settings: HepG2 Attagene TRANS-FACTORIAL CAR reporter
Sequence of Nuclear receptor subfamily 1 group I member 3 (Homo sapiens) (Q14994 whole entry, looked up, the tested form may be a part): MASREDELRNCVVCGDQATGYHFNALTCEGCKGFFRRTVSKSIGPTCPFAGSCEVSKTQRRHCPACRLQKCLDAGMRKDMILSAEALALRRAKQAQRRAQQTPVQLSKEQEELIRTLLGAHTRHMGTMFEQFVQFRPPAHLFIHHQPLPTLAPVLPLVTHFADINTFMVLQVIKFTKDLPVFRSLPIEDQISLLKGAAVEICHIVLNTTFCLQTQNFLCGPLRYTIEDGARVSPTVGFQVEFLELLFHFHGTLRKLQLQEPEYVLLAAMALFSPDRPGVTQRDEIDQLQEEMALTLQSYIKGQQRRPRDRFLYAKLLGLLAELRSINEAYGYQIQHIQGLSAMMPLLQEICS
Summary of the method: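 Steps: transient transfection of HepG2 with multiple GAL4-UAS reporter units; 24 h compound incubation; RNA isolation, RT-PCR, 6-FAM primer extension, HpaI digest; capillary electrophoresis. Gain-of-signal relative to DMSO negative control.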

[13] = target: Steroid hormone receptor ERR1 (Homo sapiens) (UniProt P11474); test: ATG_ERRa_TRANS: Attagene TRANS-FACTORIAL HepG2 Assay for human Estrogen-Related Receptor alpha (ERRa) (AID 2282971; active means hit-call score of the fitted dose curve at least 0.9, where 1 is the maximum); settings: HepG2 Attagene TRANS reporter, ERRa transactivation
Sequence of Steroid hormone receptor ERR1 (Homo sapiens) (P11474 whole entry, looked up, the tested form may be a part): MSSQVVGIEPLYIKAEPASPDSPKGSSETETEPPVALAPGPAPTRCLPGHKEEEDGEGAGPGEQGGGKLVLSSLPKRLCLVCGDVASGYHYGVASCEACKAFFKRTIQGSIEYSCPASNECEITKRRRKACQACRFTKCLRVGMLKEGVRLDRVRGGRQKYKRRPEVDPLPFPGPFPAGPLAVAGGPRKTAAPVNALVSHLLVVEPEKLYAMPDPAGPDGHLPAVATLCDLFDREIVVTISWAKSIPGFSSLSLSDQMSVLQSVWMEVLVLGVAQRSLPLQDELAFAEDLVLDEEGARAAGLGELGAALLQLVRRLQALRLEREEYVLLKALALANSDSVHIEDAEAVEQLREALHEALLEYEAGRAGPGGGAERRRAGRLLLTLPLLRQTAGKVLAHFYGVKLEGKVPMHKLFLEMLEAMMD
Summary of the method: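 Transfected HepG2, 24 h dosing, ERRa-Gal4 chimera driving GAL4-UAS reporter. Readout: reporter mRNA via RT-PCR plus capillary electrophoresis (fluorescence). Positive direction vs DMSO control.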

[14] = target: X-box-binding protein 1 (Homo sapiens) (UniProt P17861); test: ATG_Xbp1_CIS: Attagene CIS-FACTORIAL HepG2 Assay for human X-box Binding Protein 1 (XBP1) (AID 2282972); settings: HepG2 XBP1 cis-element reporter, Attagene multiplex; actives raise or lower the signal
Sequence of X-box-binding protein 1 (Homo sapiens) (P17861 whole entry, looked up, the tested form may be a part): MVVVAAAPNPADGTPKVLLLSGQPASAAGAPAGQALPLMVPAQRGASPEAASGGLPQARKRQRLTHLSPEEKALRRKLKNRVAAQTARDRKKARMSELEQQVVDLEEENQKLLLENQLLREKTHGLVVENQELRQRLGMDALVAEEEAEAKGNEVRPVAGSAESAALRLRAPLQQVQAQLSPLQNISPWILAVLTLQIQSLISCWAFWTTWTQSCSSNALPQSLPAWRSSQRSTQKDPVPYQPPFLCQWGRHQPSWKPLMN
Summary of the method: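 Read-out: fluorescent reporter mRNA fragments resolved by capillary electrophoresis after RT-PCR. Human HepG2 liver cells carried transfected cis-promoter reporter units and were exposed to chemicals for 24 hours. Gain or loss of signal fitted relative to DMSO baseline.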

[15] = target: Estrogen-related receptor gamma (Homo sapiens) (UniProt P62508); test: ATG_ERRg_TRANS: Attagene TRANS-FACTORIAL HepG2 Assay for human Estrogen-Related Receptor gamma (ERRg) (AID 2282977; active means hit-call score of the fitted dose curve at least 0.9, where 1 is the maximum;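 further: hits increase reporter signal over DMSO so potencies reflect activators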); settings: HepG2 Attagene TRANS reporter, ERRg transactivation
Sequence of Estrogen-related receptor gamma (Homo sapiens) (P62508 whole entry, looked up, the tested form may be a part): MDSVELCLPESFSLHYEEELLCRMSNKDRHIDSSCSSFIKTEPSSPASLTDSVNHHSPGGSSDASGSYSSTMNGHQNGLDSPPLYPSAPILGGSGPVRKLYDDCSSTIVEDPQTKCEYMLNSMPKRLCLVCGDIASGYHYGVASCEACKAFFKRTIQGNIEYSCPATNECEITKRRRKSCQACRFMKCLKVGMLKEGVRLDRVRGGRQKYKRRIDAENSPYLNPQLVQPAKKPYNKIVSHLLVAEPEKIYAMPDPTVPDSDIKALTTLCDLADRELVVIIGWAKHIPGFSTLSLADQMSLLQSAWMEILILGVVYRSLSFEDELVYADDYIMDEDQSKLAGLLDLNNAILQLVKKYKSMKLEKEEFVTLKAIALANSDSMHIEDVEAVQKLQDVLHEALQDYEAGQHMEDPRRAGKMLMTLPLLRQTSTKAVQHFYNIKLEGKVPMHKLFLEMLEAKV
Summary of the method: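 Induction of reporter transcripts through a chimeric NR-Gal4 protein is quantified in transfected human HepG2 liver cells after 24 h chemical exposure, using RT-PCR with capillary electrophoresis detection and DMSO as baseline.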

[16] = ATG_PPRE_CIS: Attagene CIS-FACTORIAL HepG2 Assay for human Peroxisome Proliferator-activated Response Element (PPRE) (AID 2282958); settings: HepG2 PPRE cis-element reporter, Attagene transcription factor profiling; actives raise or lower the signal
Summary of the method: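 In this cell-based multiplex, a PPRE cis element drives a reporter sequence in transiently transfected HepG2 cells. Following 24 h treatment, labeled cDNA amplicons are sized and quantified by capillary electrophoresis, with DMSO defining baseline.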

[17] = target: Estrogen receptor (Homo sapiens) (UniProt P03372); test: ATG_ERa_TRANS: Attagene TRANS-FACTORIAL HepG2 Assay for human Estrogen Receptor alpha (ERa) (AID 2282970; active means hit-call score of the fitted dose curve at least 0.9, where 1 is the maximum); settings: HepG2 Attagene TRANS ERa GAL4 reporter, mRNA
Sequence of Estrogen receptor (Homo sapiens) (P03372 whole entry, looked up, the tested form may be a part): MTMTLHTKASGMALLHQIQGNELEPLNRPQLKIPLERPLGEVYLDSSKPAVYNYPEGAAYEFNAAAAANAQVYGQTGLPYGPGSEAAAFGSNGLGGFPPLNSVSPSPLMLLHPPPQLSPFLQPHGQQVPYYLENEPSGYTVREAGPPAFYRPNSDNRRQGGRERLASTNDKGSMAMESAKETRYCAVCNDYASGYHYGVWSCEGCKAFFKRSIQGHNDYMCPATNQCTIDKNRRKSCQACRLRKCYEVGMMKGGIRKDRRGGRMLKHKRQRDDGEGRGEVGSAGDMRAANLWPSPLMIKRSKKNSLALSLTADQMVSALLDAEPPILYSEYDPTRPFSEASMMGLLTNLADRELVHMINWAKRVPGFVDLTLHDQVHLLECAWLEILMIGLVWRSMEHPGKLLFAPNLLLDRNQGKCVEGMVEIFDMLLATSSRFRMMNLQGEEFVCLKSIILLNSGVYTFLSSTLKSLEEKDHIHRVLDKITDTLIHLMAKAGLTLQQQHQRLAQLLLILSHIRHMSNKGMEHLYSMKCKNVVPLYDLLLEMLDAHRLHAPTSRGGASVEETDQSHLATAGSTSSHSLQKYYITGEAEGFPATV
Summary of the method: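 Reporter mRNA induction after 24 hours, detected by fluorescent RT-PCR and capillary electrophoresis, gives the read-out. Cells are HepG2 transiently transfected with GAL4-UAS reporter transcription units responding to chimeric NR-Gal4. Activity is taken as gain of signal over DMSO baseline.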

[18] = ATG_M_19_TRANS: Attagene TRANS-FACTORIAL HepG2 Assay for M19 Transcription Factor (Internal Marker) (AID 2282974; active means hit-call score of the fitted dose curve at least 0.9, where 1 is the maximum); settings: HepG2 Attagene TRANS-FACTORIAL M19 internal marker reporter
Summary of the method: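 Reporter mRNA induction was measured in transfected HepG2 cells 24 h after dosing. Endpoint fitted upward relative to DMSO and serves as a background control within the multiplexed TRANS panel.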

[19] = ATG_GAL4_TRANS: Attagene TRANS-FACTORIAL HepG2 Assay for GAL4 (Internal Marker) (AID 2282976; active means hit-call score of the fitted dose curve at least 0.9, where 1 is the maximum); settings: HepG2 Attagene TRANS GAL4 internal marker reporter
Summary of the method: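 RT-PCR/capillary electrophoresis readout of reporter mRNA. HepG2, transient MRTU transfection (GAL4-UAS reporters), 24 h compound exposure. Background-control endpoint, positive direction vs DMSO baseline.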

[20] = target: Androgen receptor (Homo sapiens) (UniProt P10275); test: ATG_AR_TRANS: Attagene TRANS-FACTORIAL HepG2 Assay for human Androgen Receptor (AR) (AID 2282973; active means hit-call score of the fitted dose curve at least 0.9, where 1 is the maximum); settings: HepG2 Attagene TRANS-FACTORIAL AR reporter transcription
Sequence of Androgen receptor (Homo sapiens) (P10275 whole entry, looked up, the tested form may be a part): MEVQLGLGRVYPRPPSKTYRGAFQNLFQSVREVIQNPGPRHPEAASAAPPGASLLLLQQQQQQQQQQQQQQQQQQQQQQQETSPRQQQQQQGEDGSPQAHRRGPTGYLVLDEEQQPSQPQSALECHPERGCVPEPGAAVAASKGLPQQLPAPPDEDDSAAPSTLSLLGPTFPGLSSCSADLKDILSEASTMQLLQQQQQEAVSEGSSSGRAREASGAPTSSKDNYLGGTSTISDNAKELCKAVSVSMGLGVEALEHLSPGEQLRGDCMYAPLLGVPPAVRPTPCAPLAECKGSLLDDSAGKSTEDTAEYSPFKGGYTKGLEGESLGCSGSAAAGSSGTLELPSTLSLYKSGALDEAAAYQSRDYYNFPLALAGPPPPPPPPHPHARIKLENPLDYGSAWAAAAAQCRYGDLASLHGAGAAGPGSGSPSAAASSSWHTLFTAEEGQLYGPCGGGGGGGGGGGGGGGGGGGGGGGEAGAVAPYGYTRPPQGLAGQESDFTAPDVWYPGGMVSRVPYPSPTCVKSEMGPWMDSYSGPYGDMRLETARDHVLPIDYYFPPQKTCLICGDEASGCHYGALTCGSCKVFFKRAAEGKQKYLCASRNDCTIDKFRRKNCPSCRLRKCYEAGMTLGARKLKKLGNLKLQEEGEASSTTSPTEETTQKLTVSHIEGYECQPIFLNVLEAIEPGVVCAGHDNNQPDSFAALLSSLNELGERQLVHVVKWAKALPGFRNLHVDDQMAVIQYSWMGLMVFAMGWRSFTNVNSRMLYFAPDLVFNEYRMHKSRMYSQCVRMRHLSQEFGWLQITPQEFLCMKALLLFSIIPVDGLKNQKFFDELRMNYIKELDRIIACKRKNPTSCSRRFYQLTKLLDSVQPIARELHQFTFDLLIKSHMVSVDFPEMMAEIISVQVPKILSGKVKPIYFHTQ
Summary of the method: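 Readout is reporter transcript abundance, quantified by fluorescent RT-PCR products separated on capillary electrophoresis. Human HepG2 liver cells carried transiently transfected NR-Gal4 chimera plus GAL4-UAS reporter constructs and were dosed for 24 h; activity scored upward versus DMSO.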

Measured: AC50

Nc1ccc([N+](=O)[O-])cc1
not listed: [15] | [16] | [17] | [18] | [19] | [20]
inactive: all other assays above

Cc1ccc(N)cc1
not listed: [11] | [13] | [16] | [17] | [18] | [19] | [20]
inactive: all other assays above

O=C(Oc1ccc(Br)cc1)N1CCN2CCC1CC2
active: [1] 26 µM | [8] 43.3 µM
not listed: [2] | [12] | [13] | [15] | [20]
inactive: all other assays above

c1ccc2c(c1)oc1ccccc12
not listed: [2] | [13] | [15] | [16] | [17] | [18] | [20]
inactive: all other assays above

Cc1ccc(N=C=O)cc1N=C=O
not listed: [12] | [13] | [16] | [17] | [18] | [19] | [20]
inactive: all other assays above

O=Cc1ccco1
not listed: [12] | [13] | [15] | [16] | [17] | [18] | [19] | [20]
inactive: all other assays above

CS(=O)(=O)NC(=O)c1cc(Oc2ccc(C(F)(F)F)cc2Cl)ccc1[N+](=O)[O-]
active: [1] 8.23 µM
not listed: [12] | [13] | [15] | [16] | [17] | [18] | [20]
inactive: all other assays above

COP(=S)(OC)SCN1C(=O)c2ccccc2C1=O
inactive: [16] | [3] | [4] | [5] | [6] | [7] | [8] | [9] | [10] | [14]
active: [1] 26.8 µM

CN(C)c1ccccc1
not listed: [2] | [12] | [16] | [17] | [18] | [20]
inactive: all other assays above

c1ccc(N=Nc2ccccc2)cc1
not listed: [15] | [16] | [17] | [18] | [20]
inactive: all other assays above

Oc1ccc2ccc3cccc4ccc1c2c34
active: [1] 13 µM
not listed: [12] | [13] | [15] | [16] | [17] | [18] | [19] | [20]
inactive: all other assays above

Nc1ccc(Cl)cc1N
active: [1] 26.1 µM | [2] 27.7 µM | [3] 26.8 µM | [7] 9.74 µM | [11] 27.3 µM | [14] 21 µM
not listed: [13] | [15] | [16] | [17] | [18]
inactive: all other assays above

C=CCc1ccc2c(c1)OCO2
not listed: [12] | [13] | [15] | [16] | [17] | [18] | [19] | [20]
inactive: all other assays above

CC(C)(C)OOC(C)(C)CCC(C)(C)OOC(C)(C)C
active: [1] 8.34 µM | [4] 177 µM | [5] 38 µM
not listed: [16] | [17] | [18] | [19] | [20]
inactive: all other assays above

[Cl-].[Cl-].[Hg+2]
active: [5] 51 µM
not listed: [12] | [13] | [15] | [16] | [17] | [18] | [19] | [20]
inactive: all other assays above
